The values below come from PubChem BioAssay (Tox21).

Experiment [1] is described as follows: qHTS assay to test for compound auto fluorescence at 535 nm (green) in HEK293 cells (AID 720680). (In qHTS, concentration-response curves come from the screen itself.)
Experiment [2] can be described thus: qHTS assay to test for compound auto fluorescence at 460 nm (blue) in HEK293 cell free culture (AID 720681). Note: potency is the fitted concentration of half-maximal effect. The method in brief: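 Test compounds were pinned into cell-free culture medium (DMEM with 10% FBS) and fluorescence was read directly at Ex/Em 405/460 nm. Signals were expressed as fluorescence equivalents of triamterene, with DMSO vehicle as control.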

The nature of experiment [3]: qHTS assay to test for compound auto fluorescence at 535 nm (green) in HEK293 cell free culture (AID 720682). The procedure, abridged:
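DMEM + 10% FBS, cell-free; cpd or DMSO pinned in; Ex485/Em535 read; output as fluorescein-equivalent signal.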

Experiment [4] in a line: qHTS assay to test for compound auto fluorescence at 590 nm (red) in HEK293 cell free culture (AID 720683). The method in brief: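 Tox21 10K library compounds were pinned into cell-free DMEM with 10% FBS and fluorescence was read at excitation 540 nm. Activity is expressed as Rose Bengal sodium equivalency.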
Experiment [5] can be described thus: qHTS assay to test for compound auto fluorescence at 590 nm (red) in HepG2 cell free culture (AID 720684). The method in brief:
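Red fluorescence (540 nm excitation, 590 nm emission) was measured after compound transfer into cell-free MEM supplemented with 10% FBS. Values are equivalencies against Rose Bengal sodium.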

Experiment [6] is described as follows: qHTS assay to test for compound auto fluorescence at 460 nm (blue) in HepG2 cell free culture (AID 720685). Note: potency is the fitted concentration of half-maximal effect. The procedure, abridged: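 Compound (23 nL) or DMSO pinned into cell-free MEM with 10% FBS; blue fluorescence read at 405/460 nm excitation/emission, expressed as auto-fluorescence equivalency to triamterene.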
Experiment [7] in a line: qHTS assay to test for compound auto fluorescence at 535 nm (green) in HepG2 cell free culture (AID 720686).
Experiment [8] is described as follows: qHTS assay to test for compound auto fluorescence at 460 nm (blue) in HepG2 cells (AID 720687). Note: potency is the fitted concentration of half-maximal effect. The procedure, abridged: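 Cells (2,000/well in MEM with 10% FBS) attached overnight at 37 C, then were exposed to compound or DMSO for 1 hr at 37 C, 5% CO2. Fluorescence read at Ex/Em 405/460 nm, expressed as triamterene-equivalent signal.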
Experiment [9] addresses Glucocorticoid receptor (Homo sapiens) (UniProt P04150). Briefly: qHTS assay to identify small molecule agonists of the glucocorticoid receptor (GR) signaling pathway (AID 720691; active = well fitted activation curve with a large enough effect in the signal ratio in the repeat runs, not every such curve was filed as active; the % refers to the signal ratio; note: potency is the fitted concentration of half-maximal effect). The method in brief:
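Agonist mode in a HeLa line carrying a GRE-controlled beta-lactamase reporter. Compounds act for 18 h at 37 C before a 2 h room-temperature FRET substrate step and fluorescence reading.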

A number with no mark means an inactive call. Inconclusive results are not listed. The source made the active and inactive calls. Unless noted, calls come from the whole dose curve; as a rule, active = well fitted curve in the direction sought with a large enough effect in the repeat runs; inconclusive = weak or mixed curves; inactive = flat fitted curve, though single readings scatter.
% is set by controls: 0 for no effect and ±100 for the full control effect; tags give direction and shape of the fitted curve or compound fluorescence and quenching.

Chain of Glucocorticoid receptor (Homo sapiens) (P04150 whole entry, looked up): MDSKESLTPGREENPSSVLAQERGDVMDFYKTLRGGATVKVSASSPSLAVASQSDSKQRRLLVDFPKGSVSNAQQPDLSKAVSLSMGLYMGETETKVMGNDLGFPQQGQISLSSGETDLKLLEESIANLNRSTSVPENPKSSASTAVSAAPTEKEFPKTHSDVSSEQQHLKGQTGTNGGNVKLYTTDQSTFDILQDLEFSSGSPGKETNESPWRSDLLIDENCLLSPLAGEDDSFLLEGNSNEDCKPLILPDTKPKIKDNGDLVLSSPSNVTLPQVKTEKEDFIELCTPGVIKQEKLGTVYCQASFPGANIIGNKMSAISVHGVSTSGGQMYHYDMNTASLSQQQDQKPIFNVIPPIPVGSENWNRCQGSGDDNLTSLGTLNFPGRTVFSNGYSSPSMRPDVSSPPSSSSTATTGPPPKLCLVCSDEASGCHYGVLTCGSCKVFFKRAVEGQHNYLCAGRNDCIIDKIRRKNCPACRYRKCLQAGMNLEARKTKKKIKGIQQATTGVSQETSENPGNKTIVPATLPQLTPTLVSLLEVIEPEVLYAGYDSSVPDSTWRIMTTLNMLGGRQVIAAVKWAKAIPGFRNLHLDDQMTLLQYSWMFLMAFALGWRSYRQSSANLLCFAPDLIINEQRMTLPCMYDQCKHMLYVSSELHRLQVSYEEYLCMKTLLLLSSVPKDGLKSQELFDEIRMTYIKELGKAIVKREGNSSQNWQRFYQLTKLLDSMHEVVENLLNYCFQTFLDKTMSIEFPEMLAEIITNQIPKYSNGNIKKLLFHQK

As to `Clc1ccc(C(Cl)(Cl)Cl)c(Cl)c1`, the compound was called inactive in experiment [1], in [3], in experiment [4], in experiment [5] and in [7]. In addition, the Potency result in experiment [2], in experiment [6] and in experiment [8] was “inactive” throughout.

Take `Oc1ccc2ccc3cccc4ccc1c2c34`: the outcome in experiment [1], in experiment [3], in experiment [4], in [5] and in experiment [7] was inactive. Besides, the Potency in experiment [2] was 44.7 µM (active); in [6] it was 39.8 µM [fluorescent] (active); in [8], 35.5 µM [fluorescent] (active). In addition, in [9], the Potency entry was “inactive”.

As to `CCC[CH2][Sn]([CH2]CCC)([CH2]CCC)[O]C(=O)c1ccccc1`, the outcome in experiment [1], in experiment [3], in experiment [4], in experiment [5] and in experiment [7] was inactive. For the same compound, the Potency entry in experiment [2], in experiment [6] and in experiment [8] was “inactive” in each case.

Regarding `Clc1ccc(CSC(Cn2ccnc2)c2ccc(Cl)cc2Cl)cc1` (centres undefined), in [1], the fluorescence, % of fluorescein was -0.0144% [at 18.6 µM]. Besides, the fluorescence, % of fluorescent control in [2] was 0.0923% [at 18.6 µM]; in [4], 0.289% [at 18.6 µM]; in experiment [6], 0.0769% [at 18.6 µM]; in experiment [8], 0.0355% [at 18.6 µM]. In addition, the activity change in experiment [3] is -0.0182% [at 18.6 µM]. Further, the fluorescence, % of Rose Bengal in [5] is -0.065% [at 18.6 µM]. Moreover, in experiment [7], the fluorescence, % of fluorescein control was -0.107% [at 18.6 µM].

Turning to `CCOCn1c(-c2ccc(Cl)cc2)c(C#N)c(Br)c1C(F)(F)F`, the result in experiment [1], in [3], in [4], in [5] and in experiment [7] was inactive. For the same compound, the Potency result in experiment [2], in [6] and in experiment [8] was “inactive” each time.

As to `CCCCCCCCCCCCCCCC[N+](C)(C)C`, the result in experiment [1], in experiment [3], in [4], in [5] and in [7] was inactive. Moreover, the Potency entry in [2], in experiment [6] and in experiment [8] was “inactive” throughout.

With `CN(C)CCc1c[nH]c2ccc(O)cc12`, the call in [1], in [3], in experiment [4], in experiment [5] and in [7] was inactive. The Potency result in experiment [2], in experiment [6], in experiment [8] and in experiment [9] was “inactive” in each case.

Turning to `O=[N+]([O-])c1ccc(Oc2ccc(C(F)(F)F)cc2[N+](=O)[O-])cc1`, the call in experiment [1], in experiment [3], in [4], in [5] and in experiment [7] was inactive. For the same compound, the Potency result in experiment [2], in experiment [6] and in experiment [8] was “inactive” each time.

As for `CCOC(=O)C1(c2ccccc2)CCN(CCC(C#N)(c2ccccc2)c2ccccc2)CC1`, the compound was called inactive in experiment [1], in [3], in experiment [4], in experiment [5] and in experiment [7]. Moreover, the Potency entry in experiment [2], in experiment [6] and in [8] was “inactive” throughout. Also, the Potency in [9] was 60 µM (active).

Consider `O=[N+]([O-])c1cc([N+](=O)[O-])c2ccccc2c1`, for which the outcome in experiment [1], in experiment [3], in experiment [4], in experiment [5] and in experiment [7] was inactive. Moreover, the Potency entry in [2], in experiment [6], in experiment [8] and in [9] was “inactive” throughout.

With `CC1(C)CC/C(=C/c2ccc(Cl)cc2)C1(O)Cn1cncn1` (centres undefined), the call in [1], in experiment [3], in experiment [4], in experiment [5] and in [7] was inactive. In addition, the Potency result in experiment [2], in [6], in experiment [8] and in [9] was “inactive” each time.

For `CC(C)(C)c1ccc(CSc2cnn(C(C)(C)C)c(=O)c2Cl)cc1`, the outcome in experiment [1], in experiment [3], in [4], in experiment [5] and in experiment [7] was inactive. Further, the Potency result in experiment [2], in experiment [6], in [8] and in experiment [9] was “inactive” throughout.

Consider `ClC1=C(Cl)C2(Cl)C3C(Cl)C=CC3C1(Cl)C2(Cl)Cl` (centres undefined), for which the call in [1], in [3], in [4], in [5] and in experiment [7] was inactive. Besides, the Potency entry in [2], in [6] and in experiment [8] was “inactive” each time.

On to `CC(C)Oc1cccc(NC(=O)c2ccccc2C(F)(F)F)c1`, for which the result in [1], in [3], in [4], in [5] and in experiment [7] was inactive. For the same compound, the Potency result in [2], in [6] and in experiment [8] was “inactive” in each case.

Turning to `CCCCCCCCc1ccc(O)cc1`, the compound was called inactive in [1], in experiment [3], in experiment [4], in [5] and in experiment [7]. In addition, the Potency entry in experiment [2], in [6], in [8] and in [9] was “inactive” throughout.

Turning to `CC(C)[C@H](C(=O)OC(C#N)c1cccc(Oc2ccccc2)c1)c1ccc(OC(F)F)cc1` (some centres undefined), the call in experiment [1], in [3], in experiment [4], in [5] and in experiment [7] was inactive. Moreover, the Potency entry in experiment [2], in experiment [6] and in [8] was “inactive” throughout.

`C1CCC2CCCCC2C1` (centres undefined): the outcome in experiment [1], in experiment [3], in experiment [4], in experiment [5] and in [7] was inactive. Besides, the Potency entry in [2], in experiment [6], in experiment [8] and in experiment [9] was “inactive” throughout.

In the case of `CS(=O)(=O)c1ccc(C(=O)C2C(=O)CCCC2=O)c([N+](=O)[O-])c1`, the compound was classed as inactive in experiment [1], in experiment [3], in [4], in experiment [5] and in [7]. The Potency result in [2], in [6] and in [8] was “inactive” in each case.

In the case of `CC(C)N1C(=O)N(c2ccccc2)CSC1=NC(C)(C)C`, the compound was called inactive in [1], in [3], in experiment [4], in experiment [5] and in experiment [7]. Besides, the Potency result in experiment [2], in experiment [6], in experiment [8] and in experiment [9] was “inactive” each time.

For `Cc1cc(C)cc(OP(=O)(Oc2cc(C)cc(C)c2)Oc2cc(C)cc(C)c2)c1`, the outcome in experiment [1], in [3], in [4], in [5] and in experiment [7] was inactive. The Potency result in [2], in [6], in experiment [8] and in [9] was “inactive” each time.

For `COc1ccc(N)cc1N`, the compound was classed as inactive in experiment [1], in [3], in experiment [4], in experiment [5] and in experiment [7]. The Potency result in experiment [2], in experiment [6], in experiment [8] and in [9] was “inactive” throughout.

As to `CC(C)(O)c1cnn2c(-c3ccc(F)c(-c4c(F)cccc4C#N)c3)cnc2n1`, the outcome in experiment [1], in experiment [3], in [4], in [5] and in [7] was inactive. For the same compound, the Potency result in experiment [2], in experiment [6] and in experiment [8] was “inactive” in each case.

Take `[CH3][Hg][Cl]`: the outcome in experiment [1], in [3], in experiment [4], in experiment [5] and in [7] was inactive. Besides, the Potency entry in experiment [2], in experiment [6] and in [8] was “inactive” in each case.

On to `CCC(C)(C)C(=O)OC1=C(c2ccc(Cl)cc2Cl)C(=O)OC12CCCCC2`, for which the result in [1], in experiment [3], in [4], in experiment [5] and in experiment [7] was inactive. The Potency result in [2], in experiment [6], in experiment [8] and in [9] was “inactive” each time.
